# Source: PubChem (The Scripps Research Institute Molecular Screening Center)
# In the library only some 3.5% were active in any assay of this set; here they are far more common.
# TEAD-YAP inh = TEAD-YAP interaction inhibition; HEK-TIYL cells, TEAD-Gal4/YAP UAS-luciferase luminescence; inhibition, % at 9.12 µM; actives 1.4% (n = 640,000); AID 1259422; in the data active means inhibition above about 32%;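 further: 0% = median of test compound wells and 100% = reference inhibitor wells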
# MITF inh = human MITF inhibition, primary screen; inhibition, % at 2.6 µM; actives 0.91% (n = 650,000); AlphaScreen MITF homodimerization, bead proximity signal; O75030; in the data active means inhibition above about 50%;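 further: 0% = vehicle wells with protein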
# FBW7 activator = activators of human E3 ligase FBW7; AID 1259310; normalized activity (activation), % at 26.1 µM; AlphaScreen FBW7–phospho-cyclin E peptide binding, activator screen; Q969H0; actives 0.13% (n = 650,000); in the data active means normalized activity above about 1.9%;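 further: purified mutant Fbw7 with reduced substrate affinity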
# Target sequence (Q969H0 whole entry, looked up): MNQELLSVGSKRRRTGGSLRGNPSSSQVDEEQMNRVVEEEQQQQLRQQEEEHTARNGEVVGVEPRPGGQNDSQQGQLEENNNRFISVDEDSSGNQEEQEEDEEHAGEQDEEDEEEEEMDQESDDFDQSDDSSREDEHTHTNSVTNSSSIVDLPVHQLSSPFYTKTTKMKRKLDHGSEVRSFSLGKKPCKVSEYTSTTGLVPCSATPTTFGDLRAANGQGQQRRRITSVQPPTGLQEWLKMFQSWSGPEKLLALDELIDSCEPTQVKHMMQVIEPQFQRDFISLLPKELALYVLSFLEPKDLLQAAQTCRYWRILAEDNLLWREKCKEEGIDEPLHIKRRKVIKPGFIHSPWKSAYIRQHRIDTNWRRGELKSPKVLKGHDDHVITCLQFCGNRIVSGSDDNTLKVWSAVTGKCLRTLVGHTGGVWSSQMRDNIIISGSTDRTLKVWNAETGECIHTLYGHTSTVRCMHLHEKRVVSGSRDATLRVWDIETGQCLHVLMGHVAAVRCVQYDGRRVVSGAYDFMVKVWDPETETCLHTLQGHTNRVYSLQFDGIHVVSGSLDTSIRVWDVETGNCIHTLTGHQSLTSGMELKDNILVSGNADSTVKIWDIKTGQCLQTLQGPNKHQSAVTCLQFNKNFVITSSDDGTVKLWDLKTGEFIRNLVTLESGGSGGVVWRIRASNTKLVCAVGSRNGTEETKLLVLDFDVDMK
# GPR151 ag = activators of human GPR151 | activation, % at 11.2 µM | AID 1508602 | PathHunter beta-arrestin GPR151 cells, luminescence | actives 1% (n = 650,000) | Q8TDV0; in the data active means activation above about 4.9%;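 further: 0% = median of compound wells and 100% = cells with positive control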
# MITF inh conf = human MITF inhibition, confirmation. shares compounds with MITF inh. AlphaScreen MITF homodimerization, biotin/His-MITF beads. inhibition, % at 2.6 µM. actives 16% (n = 4,700). AID 1259372;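 active means inhibition above a cutoff derived from the DMSO control wells, cut at about 28% in these data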;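 further: 0% = MITF dimer wells with DMSO only; inhibitors lower the bead chemiluminescence by keeping MITF from dimerizing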
# AS interf DR = optically interferes with AlphaScreen signal in dose response | AlphaScreen optical interference counterscreen, cell-free | shares compounds with MITF inh | IC50, µM | actives 6% (n = 480); call rule not given here
# AlphaScreen intf2 = optically interferes with AlphaScreen signal. AID 1259376. actives 7.6% (n = 4,700). shares compounds with MITF inh. LysRS AlphaScreen counterscreen, signal interference, triplicate. inhibition, % at 2.6 µM;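 active means inhibition above a cutoff derived from the DMSO control wells, cut at about 30% in these data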
# Starred values were filed as active, the others as inactive; . = no result given; ! = not active in a repeat.
SMILES,TEAD-YAP inh,MITF inh,FBW7 activator,GPR151 ag,MITF inh conf,AlphaScreen intf2,others
c1cc(CN2CCN(C3CCCC3)CC2)ccn1,3.7,78.5*,0.5,-1.4,6.8,14.1,
COc1ccccc1N1CCN(CCCCCCN)CC1,6.7,6.0,0.2,-0.3,.,.,
CN=c1scc(C)n1/N=C/C1CCCCC1,-58.9,96.6*,-0.1,1.2,11.2,15.4,
CS(=O)(=O)N1CCN(Cc2ccccn2)CC1,-5.5,76.7*,-0.6,-1.5,6.5,15.4,
O=[N+]([O-])c1cccc(CN2CCC(N3CCCC3)CC2)c1,2.4,14.1,-0.1,0.9,.,.,
Cc1nnc(SCC(=O)Nc2ccc(OC(F)(F)F)cc2)n(N)c1=O,9.2,-0.3,-0.1,-0.2,.,.,
CCCOC(=O)CSc1nnc(-c2ccc(OC)cc2)o1,-37.1,7.8,0.1,-0.6,.,.,
O=C(Cn1ncn2c(cc3ccsc32)c1=O)N1CCCC1,9.6,22.6,0.2,-0.8,.,.,
N#Cc1nc(-c2cccc(Cl)c2)oc1N1CCN(C(=O)c2ccc(Cl)cc2)CC1,-6.7,-6.5,-0.1,4.6,.,.,
Cc1ccc(C=C2C(=O)OC3(CCCCC3)OC2=O)cc1,-8.2,1.1,0.1,0.1,.,.,
Cc1cc(C)nc(SCC(=O)NC(C)(C)C)n1,-1.2,16.4,0.0,-0.3,.,.,
Cc1ccc(C2CC(c3c(C)nc4ccc(Br)cc4c3-c3ccccc3)=NN2C(=O)CCC(=O)O)cc1 (stereo not given),6.9,15.7,0.1,-0.4,.,.,
O=C(CCCNc1ccccc1)N/N=C/c1ccccc1O,5.8,-5.4,0.3,-1.0,.,.,
CCOC(=O)c1cc(N2C(=O)C3C4C=CC(C4)C3C2=O)ccc1Cl (stereo not given),-7.5,59.3*,-0.2,3.9,55.0*,8.8,AS interf DR=>6.48
COc1ccc(CN2CCN(C3CCCCC3)CC2)cc1OCc1ccccc1,12.3,61.9*,-0.1,-0.8,-2.6,-4.3,
Cc1[nH]nc2c1C(c1ccc(OCc3ccc(Cl)cc3Cl)cc1)C(C#N)=C(N)O2 (stereo not given),-30.7,0.5,0.0,-1.4,.,.,
CCOc1ccc(CN2CCN(Cc3cccc([N+](=O)[O-])c3)CC2)cc1,13.4,59.7*,-0.4,0.8,13.9,20.5,
C[C@@H](OCc1ccccc1)[C@@H]1NC(=O)[C@H]2CN(C(=O)NC3CCCCC3)CCN2C1=O,-1.2,79.7*,-0.5,2.7,73.4*,-7.2,AS interf DR=>6.48
COc1ccccc1C(=O)Nc1cc(C(=O)c2ccccc2)ccc1N1CCOCC1,14.4,15.1,0.1,-1.7,.,.,
O=C(NCc1ccncc1)c1cnc2ccccc2n1,13.5,3.6,0.0,-0.7,.,.,
COc1ccc(CN2CCN(Cc3cccnc3)CC2)c(OC)c1OC,3.9,81.3*,0.3,0.6,12.3,13.8,
Clc1ccccc1CN1CCN(CC2CC3C=CC2C3)CC1 (stereo not given),5.3,73.8*,-0.1,0.1,-5.0,1.8,
COc1ccccc1COCC(O)CNCCCN1CCOCC1 (stereo not given),9.1,62.4*,0.0,0.7,1.8,-1.4,
Fc1ccc(CNc2nccn3c(-c4cccc5cccnc45)cnc23)cc1,8.7,-20.8,0.0,0.5,.,.,
CCOC(=O)N1CCN(S(=O)(=O)c2ccc(C(=O)Nc3nc4ccc5nc(C)sc5c4s3)cc2)CC1,3.8,12.2,0.3,0.4,.,.,
SMILES,TEAD-YAP inh,MITF inh,FBW7 activator,GPR151 ag,MITF inh conf,AlphaScreen intf2,others
CCN1CCN(CCC(=O)Nc2ccc3c(c2)OCCO3)CC1,1.3,104.0*,0.1,-0.8,-10.2,0.1,
CCCCOc1ccc(C(=O)Nc2c(C(N)=O)oc3ccccc23)cc1,3.8,8.4,0.2,-1.8,.,.,
O=C(CC(NCc1ccccn1)C(=O)O)Nc1cccc(Cl)c1 (stereo not given),-7.8,111.6*,-0.7,-0.6,83.5*,100.3*,
COc1ccccc1CN1CCC(C(=O)N2CCN(Cc3ccccc3)CC2)CC1,15.2,51.8*,-0.1,1.4,9.9,10.1,
CC(=O)N(C1=C(N2CCCCC2)C(=O)c2ccccc2C1=O)c1ccc(C)cc1,-11.7,23.5,-0.1,-0.5,.,.,
COc1cccc(CN2CCN(C(=O)c3ccncc3)CC2)c1OC,6.8,83.0*,0.7,-1.2,11.3,18.9,
O=C1N[C@@H](COCc2ccccc2)C(=O)N2CCN(C(=O)NC3CCCCC3)C[C@H]12,-0.8,72.0*,-0.1,2.2,67.7*,-4.3,AS interf DR=>6.48
O=C(c1ccc(F)cc1)N1CCN(Cc2ccncc2)CC1,-4.6,63.2*,-0.1,0.0,10.1,-7.1,
CS(=O)(=O)N1CCN(Cc2ccc(F)cc2)CC1,3.9,62.4*,0.0,-0.7,-8.0,4.5,
COc1ccccc1NC(=O)C1CC(=O)OC1(C)C (stereo not given),0.6,2.8,0.5,-0.4,.,.,
COc1ccc(CN2CCC(C(=O)N3CCc4ccccc4C3)CC2)c(OC)c1,7.6,52.6*,0.2,-0.1,3.4,11.1,
CC1CCCC(N2CCN(Cc3ccccc3[N+](=O)[O-])CC2)C1 (stereo not given),0.1,81.7*,-0.1,-0.3,1.9,-2.1,
O=C(Nc1nnc(-c2ccc3c(c2)OCCO3)o1)c1ccco1,5.8,-3.7,-0.1,-1.5,.,.,
O=C(NCc1ccccc1Cl)c1nnc(-c2ccncc2)o1,0.2,-2.6,-0.6,1.3,.,.,
CNC(=O)Cn1nc(-c2ccc(C)cc2)c2ccccc2c1=O,-3.5,6.7,0.2,2.0,.,.,
O=[N+]([O-])c1ccccc1CN1CCN(C2CCCCC2)CC1,-5.1,63.6*,0.1,0.9,0.0,-0.4,
CC1=C(C(=O)N2CCOCC2)C(c2ccc(C)cc2)NC(=S)N1 (stereo not given),-7.8,70.2*,-0.2,-0.7,9.1,16.1,
C=CCc1cc(C)ccc1OCCOCCN1CCN(C)CC1,3.0,59.6*,-0.2,0.7,-6.5,-7.1,
COC(=O)CN1C=Cc2ccccc2C1C (stereo not given),-0.6,2.6,0.7,-1.7,.,.,
CCNC(=O)N1CCN(c2nccnc2NS(=O)(=O)c2ccc3c(c2)OCCO3)CC1,6.7,17.4,-0.5,-0.9,.,.,
Brc1cccc(OCCCCn2cncn2)c1,-3.4,62.3*,-0.4,-0.9,8.6,13.2,
O=C(Nc1cc2cccc([N+](=O)[O-])c2oc1=O)c1ccc(Cl)cc1,1.0,19.9,0.1,-0.4,.,.,
COc1cc(CN2CCN(C3CCN(Cc4ccccc4)CC3)CC2)cc(OC)c1OC,3.3,59.4*,-0.2,-1.1,-4.6,-2.4,
CC(=O)N1CCc2c(sc3c2c(=O)n(-c2ccc(F)cc2)c(=O)n3CC(N)=O)C1,-2.3,-7.7,-0.1,2.6,.,.,
COc1cccc(NC(=O)C(=O)NCC2CCCN2S(=O)(=O)c2ccccc2)c1 (stereo not given),-55.3,-5.1,0.1,1.8,.,.,
